In all, about 360,000 compounds went through this assay and about 1,300 (0.36%) were called active. Shown is part of a subset that was picked to be rich in actives. Unmarked numbers belong to inactive results.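 How the source made its calls: active means corrected activity change at or below -50% at 5 µM; inactive means the rest.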

The nature of the experiment: cytotoxicity in KKLEB CF airway cells, primary screen, cytotoxicity control for CF NF-kB inhibitor project, cell-based, uHTS, fluorescence assay plates (AID 602141). Particulars: KKLEB CF airway cells viability, ATPlite luminescence, overnight, at 5 µM, hits give low values. On the technique in general: Cellular ATP, detected with luciferase, serves as a proxy for viable cell number.
As to `CCCCCCCCCCCCn1ccc(=N)cc1`, the activity change (cytotoxicity) is -61.1% (active).

With `COCCNC(=O)CN1C2CCC1CC(O)(c1cccnc1)C2` (stereo not given), the activity change (cytotoxicity) was 1.5%.

Turning to `CCC(C)n1c(O)c(/C=N/Nc2nc3c(c(=O)n(C)c(=O)n3C)n2C)c(=O)[nH]c1=S` (stereo not given), the activity change (cytotoxicity) was -14.1%.

Consider `COc1ccc(NC(=O)c2cn(CCC#N)nc2-c2ccc([N+](=O)[O-])cc2)cc1`, for which the activity change (cytotoxicity) was -13.1%.

On to `Cc1ccc(CN2CCCC(C(=O)c3ccc4c(c3)OCO4)C2)cc1C` (stereo not given), for which the activity change (cytotoxicity) was -12.8%.

As to `C[C@@]1([C@@H](NP(=O)(c2ccccc2)c2ccccc2)c2ccccc2)C[C@H]1CCO`, the activity change (cytotoxicity) is 15%.

With `O=C(CSC1c2ccccc2-c2ccccc21)N/N=C/c1ccccc1`, the activity change (cytotoxicity) was 11.7%.

For `CC12CCC(O)CC1CCC1C2CCC2(C)C(C(=O)CC(O)C(F)(F)F)CCC12` (stereo not given), the activity change (cytotoxicity) was 3.6% [cells stimulated with P. aeruginosa culture filtrate].

Consider `c1ccc(C2NCc3ccccc3-n3cccc32)cc1` (stereo not given), for which the activity change (cytotoxicity) is -7.9%.

In the case of `O=c1[nH]c(CN2CC=C(c3ccccc3)CC2)nc2scc(-c3cccs3)c12`, the activity change (cytotoxicity) was 0.9%.

In the case of `CC1=C(C(=O)Nc2ccccc2)S(=O)(=O)CCO1`, the activity change (cytotoxicity) is -6%.

Regarding `Cc1c(Oc2cc(NN3CCCCC3)c([N+](=O)[O-])cc2[N+](=O)[O-])cccc1[N+](=O)[O-]`, the activity change (cytotoxicity) is -5.7%.

`COC(=O)C1=C(c2ccc(Cl)c(C(F)(F)F)c2)C[C@@H]2CC[C@H]1N2C(=O)NC(C)C`: the activity change (cytotoxicity) was -0.4% [cells stimulated with P. aeruginosa culture filtrate].

Take `Cc1ccc2c(c1)C1CN(C)CCC1N2C(=O)Cn1nnc(-c2ccccc2F)n1` (stereo not given): the activity change (cytotoxicity) was 2%.

As to `COC1C(O)C(C)OC(OC2CCC3(C=O)C(CCC4C3CCC3(C)C(C5=CC(=O)OC5)CCC43O)C2)C1O` (stereo not given), the activity change (cytotoxicity) is -58.4% [cells stimulated with P. aeruginosa culture filtrate] (active).

With `CSCCC(c1nnnn1C(C)(C)C)N1CCC(n2c(=O)[nH]c3ccccc32)CC1` (stereo not given), the activity change (cytotoxicity) is -1.4% [cells stimulated with P. aeruginosa culture filtrate].

Take `Cc1nn(Cc2ccccc2Cl)c(Cl)c1C(=O)OC(C(=O)NC(N)=O)C(C)C` (stereo not given): the activity change (cytotoxicity) was -1.6%.

On to `C[C@]12CC[C@H](O)C[C@H]1CC[C@@H]1C2CC[C@]2(C)[C@@H](C3=CC(=O)OC3)[C@@H](O)C[C@]12O` (stereo not given in full), for which the activity change (cytotoxicity) was -53.3% [cells stimulated with P. aeruginosa culture filtrate] (active).

For the molecule `CC1([N+](=O)[O-])COP(=O)(Nc2ccc(F)cc2)OC1` (stereo not given), the activity change (cytotoxicity) was 8.2% [cells stimulated with P. aeruginosa culture filtrate].

Consider `CC(=O)OC1C2(CC3N4C(=O)C5(CO)SSC4(CC31O)C(=O)N5C)OC(C)C(C)(C)C2=O` (stereo not given), for which the activity change (cytotoxicity) was -95% [cells stimulated with P. aeruginosa culture filtrate] (active).

For the molecule `CCOc1cccc(=NC2CCCCC2)c2c(C)[nH]c(C)c12`, the activity change (cytotoxicity) is 4.1%.

In the case of `CCc1nc2ccccc2c(=O)n1-c1cccc(OC)c1`, the activity change (cytotoxicity) was -1.5%.

As for `Cc1ccc(C(C)C)c(OCC(=O)N2CCN(CC(=O)N3CCOCC3)CC2)c1`, the activity change (cytotoxicity) was -1.3% [cells stimulated with P. aeruginosa culture filtrate].

For the molecule `CC1=C(C(=O)Nc2ccccc2)SCCO1`, the activity change (cytotoxicity) was -58.9% (active).

For the molecule `O=c1[nH]c2ccccc2n1C1CCN(C(c2ccccc2)c2nnnn2Cc2ccccc2)CC1` (stereo not given), the activity change (cytotoxicity) was -106% [cells stimulated with P. aeruginosa culture filtrate] (active).

Regarding `c1cncc(CNCCc2c[nH]c3ccccc23)c1`, the activity change (cytotoxicity) is 7.7%.

In the case of `O=c1[nH]c2ccccc2n1C1CCN(C(c2ccnc3ccccc23)c2nnnn2Cc2ccccc2)CC1` (stereo not given), the activity change (cytotoxicity) is -13.5% [cells stimulated with P. aeruginosa culture filtrate].

Consider `CC(=O)NCC1=C(c2ccc3ccccc3c2)C[C@@H]2CC[C@H]1N2Cc1ccco1`, for which the activity change (cytotoxicity) was -7.6%.

On to `CCc1cccc2c(C#N)cn(CC(=O)N3CCOCC3)c12`, for which the activity change (cytotoxicity) is 3.2%.

With `CC(Cc1ccccc1)NCCC(c1ccccc1)c1ccccc1` (stereo not given), the activity change (cytotoxicity) is -16.7%.
